Experimental data taken from PubChem BioAssay (EPA / NIEHS).
Calls of active or inactive are those of the source. Rule for the calls: active = hit-call score of the fitted dose curve at least 0.9, where 1 is the maximum; inactive = score below 0.9. Peptide text beside a SMILES is read from it.

System: not listed separately
Assay: ATG_ERE_CIS: Attagene CIS-FACTORIAL HepG2 Assay for Estrogen Response Element (ERE) (AID 2282940)
Details: HepG2 ERE cis-reporter, Attagene RNA transcript; actives raise or lower the signal
Summary of the method: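 HepG2 cells transiently transfected with cis-promoter-driven multiplexed reporter transcription units report endogenous TF activity. After 24 h compound exposure, reporter mRNA is quantified by RT-PCR with capillary electrophoresis fluorescence; bidirectional fitting versus DMSO baseline.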
In the case of O=S(=O)(O)c1ccc(N=Nc2c(O)ccc3ccccc23)cc1, the AC50 is reported as 33.5 µM (active).
With CC1(C)[C@@H]2CC[C@@]1(C)C(=O)C2 the outcome was “inactive”.
With Cc1ccc(C)c(OCCCC(C)(C)C(=O)O)c1 the AC50 was 75.2 µM (active).
With COc1ccc(C(=O)/C(Br)=C\C(=O)O)cc1 the outcome was “inactive”.
With C/C=C/C=C/CCCCCCCO the outcome was “inactive”.
In the case of CCCCCCCCCCCC(C)=O, the AC50 is reported as 1.3 µM (active).
In the case of CC(=O)OCC=C(C)C, the outcome is reported as “inactive”.
In the case of CCCC=C(C=O)CC, the outcome is reported as “inactive”.
In the case of CCc1cccc(C)c1N, the outcome is reported as “inactive”.
In the case of CCCCCCCCCCCCC, the outcome is reported as “inactive”.
With COCC(=O)O the outcome was “inactive”.
For CCC1COC(=O)O1 (stereo not given), the outcome was “inactive”.
In the case of CCCC1CCCC(=O)O1 (stereo not given), the AC50 is reported as 21.3 µM (active).
With C[Si](C)(C)N[Si](C)(C)C the outcome was “inactive”.
In the case of CCCC(CC)c1ccccc1 (stereo not given), the AC50 is reported as 45.1 µM (active).
For CC(=O)OC1CCCCC1, the outcome was “inactive”.
For CCCCCC(=O)OCC, the outcome was “inactive”.
In the case of CC1CC(=O)CC(C)(C)C1 (stereo not given), the outcome is reported as “inactive”.
In the case of CC(C)(C)NC(=O)[C@H]1CC[C@H]2[C@@H]3CC[C@H]4NC(=O)C=C[C@]4(C)[C@H]3CC[C@]12C, the outcome is reported as “inactive”.
For CCC1(C)C(=O)N(Cl)C(=O)N1Cl (stereo not given), the outcome was “inactive”.
In the case of CC/C=C\CCOC(=O)c1ccccc1O, the outcome is reported as “inactive”.
With CN1CCN(C)CC1 the outcome was “inactive”.
In the case of CC(C)OC(=O)c1ccccc1, the outcome is reported as “inactive”.
In the case of COC(=O)[C@H](Cc1ccccc1)NC(=O)[C@@H](N)CC(=O)O (H-Asp-Phe-OMe), the AC50 is reported as 42.1 µM (active).
In the case of C=CCCCCCCCCC=O, the AC50 is reported as 88.7 µM (active).
With c1ccc(-c2nc3ccccc3[nH]2)cc1 the outcome was “inactive”.
For CC(=O)/C=C/C1C(C)=CCCC1(C)C (stereo not given), the AC50 was 44.7 µM (active).
For C=C(C)C1CC=C(C)CC1 (stereo not given), the outcome was “inactive”.
For CCCCCCCCC(CO)CCCCCC (stereo not given), the outcome was “inactive”.
For O=C(O)c1ccc2c(c1)C(=O)OC2=O, the outcome was “inactive”.
With CC(C)(c1ccccc1)c1ccc(Nc2ccc(C(C)(C)c3ccccc3)cc2)cc1 the outcome was “inactive”.
In the case of CCCC(C)C(=O)OCC (stereo not given), the outcome is reported as “inactive”.
In the case of NC(=O)Nc1ccccc1, the outcome is reported as “inactive”.
In the case of CC1=CCC(C(C)C)C=C1 (stereo not given), the outcome is reported as “inactive”.
For CCN(CC)c1cccc(C)c1, the outcome was “inactive”.
With CC(=O)OC/C=C(/C)CCC=C(C)C the outcome was “inactive”.
For O=C(O)c1cc(O)c2ccccc2c1O, the AC50 was 0.513 µM (active).

System: not listed separately
Assay: ATG_Ets_CIS: Attagene CIS-FACTORIAL HepG2 Assay for human Erythroblast Transformation Specific (ETS) (AID 2282941)
Details: HepG2 ETS cis-reporter transcription, actives raise or lower the signal
Summary of the method: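 After transient cis-reporter transfection, HepG2 cells receive test chemical for 24 h. Reporter mRNA levels, measured by RT-PCR and capillary electrophoresis fluorescence, are analysed bidirectionally relative to the DMSO baseline.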
In the case of O=S(=O)(O)c1ccc(N=Nc2c(O)ccc3ccccc23)cc1, the outcome is reported as “inactive”.
With CC1(C)[C@@H]2CC[C@@]1(C)C(=O)C2 the outcome was “inactive”.
In the case of Cc1ccc(C)c(OCCCC(C)(C)C(=O)O)c1, the outcome is reported as “inactive”.
For COc1ccc(C(=O)/C(Br)=C\C(=O)O)cc1, the outcome was “inactive”.
With C/C=C/C=C/CCCCCCCO the outcome was “inactive”.
For CCCCCCCCCCCC(C)=O, the AC50 was 160 µM (active).
For CC(=O)OCC=C(C)C, the outcome was “inactive”.
For CCCC=C(C=O)CC, the outcome was “inactive”.
With CCc1cccc(C)c1N the outcome was “inactive”.
With CCCCCCCCCCCCC the outcome was “inactive”.
With COCC(=O)O the outcome was “inactive”.
For CCCC1CCCC(=O)O1 (stereo not given), the outcome was “inactive”.
With C[Si](C)(C)N[Si](C)(C)C the outcome was “inactive”.
For CCCC(CC)c1ccccc1 (stereo not given), the outcome was “inactive”.
With CC(=O)OC1CCCCC1 the outcome was “inactive”.
In the case of CC1CC(=O)CC(C)(C)C1 (stereo not given), the outcome is reported as “inactive”.
With CC(C)(C)NC(=O)[C@H]1CC[C@H]2[C@@H]3CC[C@H]4NC(=O)C=C[C@]4(C)[C@H]3CC[C@]12C the outcome was “inactive”.
In the case of CC/C=C\CCOC(=O)c1ccccc1O, the outcome is reported as “inactive”.
In the case of CN1CCN(C)CC1, the outcome is reported as “inactive”.
In the case of CC(C)OC(=O)c1ccccc1, the outcome is reported as “inactive”.
For COC(=O)[C@H](Cc1ccccc1)NC(=O)[C@@H](N)CC(=O)O (H-Asp-Phe-OMe), the outcome was “inactive”.
In the case of C=CCCCCCCCCC=O, the outcome is reported as “inactive”.
In the case of c1ccc(-c2nc3ccccc3[nH]2)cc1, the outcome is reported as “inactive”.
In the case of CC(=O)/C=C/C1C(C)=CCCC1(C)C (stereo not given), the outcome is reported as “inactive”.
For C=C(C)C1CC=C(C)CC1 (stereo not given), the outcome was “inactive”.
With O=C(O)c1ccc2c(c1)C(=O)OC2=O the outcome was “inactive”.
For CC(C)(c1ccccc1)c1ccc(Nc2ccc(C(C)(C)c3ccccc3)cc2)cc1, the outcome was “inactive”.
For CCCC(C)C(=O)OCC (stereo not given), the outcome was “inactive”.
In the case of NC(=O)Nc1ccccc1, the outcome is reported as “inactive”.
In the case of CC1=CCC(C(C)C)C=C1 (stereo not given), the outcome is reported as “inactive”.
In the case of CC(=O)OC/C=C(/C)CCC=C(C)C, the outcome is reported as “inactive”.

Target: Hepatocyte nuclear factor 3-beta (Homo sapiens) (UniProt Q9Y261)
Sequence (Q9Y261 whole entry, looked up): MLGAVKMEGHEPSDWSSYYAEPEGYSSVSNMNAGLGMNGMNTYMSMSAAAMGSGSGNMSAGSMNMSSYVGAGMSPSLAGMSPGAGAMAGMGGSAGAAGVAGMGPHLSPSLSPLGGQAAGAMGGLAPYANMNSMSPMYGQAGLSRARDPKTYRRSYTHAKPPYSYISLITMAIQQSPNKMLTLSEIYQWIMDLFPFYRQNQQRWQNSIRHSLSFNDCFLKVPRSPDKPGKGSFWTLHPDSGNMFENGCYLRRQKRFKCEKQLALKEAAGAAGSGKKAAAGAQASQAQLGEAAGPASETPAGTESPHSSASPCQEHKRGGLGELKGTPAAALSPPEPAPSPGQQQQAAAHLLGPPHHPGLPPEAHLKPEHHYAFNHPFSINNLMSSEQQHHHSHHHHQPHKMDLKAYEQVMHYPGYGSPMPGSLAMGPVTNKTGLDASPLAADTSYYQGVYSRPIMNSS
Assay: ATG_FoxA2_CIS: Attagene CIS-FACTORIAL HepG2 Assay for human Forkhead box A2 (FOXA2) (AID 2282942)
Details: HepG2 cis-reporter transcription factor activity, 24 h; actives raise or lower the signal
Summary of the method: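 Measured: reporter mRNA induction or loss in HepG2 transiently carrying multiple cis-regulated reporter units, 24 h after dosing. Quantified by RT-PCR plus capillary electrophoresis, normalised to DMSO.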
In the case of O=S(=O)(O)c1ccc(N=Nc2c(O)ccc3ccccc23)cc1, the AC50 is reported as 7.83 µM (active).
For CC1(C)[C@@H]2CC[C@@]1(C)C(=O)C2, the outcome was “inactive”.
With Cc1ccc(C)c(OCCCC(C)(C)C(=O)O)c1 the outcome was “inactive”.
For COc1ccc(C(=O)/C(Br)=C\C(=O)O)cc1, the outcome was “inactive”.
In the case of C/C=C/C=C/CCCCCCCO, the outcome is reported as “inactive”.
With CCCCCCCCCCCC(C)=O the outcome was “inactive”.
In the case of CC(=O)OCC=C(C)C, the outcome is reported as “inactive”.
For CCCC=C(C=O)CC, the outcome was “inactive”.
In the case of CCc1cccc(C)c1N, the outcome is reported as “inactive”.
In the case of CCCCCCCCCCCCC, the outcome is reported as “inactive”.
With COCC(=O)O the outcome was “inactive”.
With CCC1COC(=O)O1 (stereo not given) the outcome was “inactive”.
For CCCC1CCCC(=O)O1 (stereo not given), the outcome was “inactive”.
For C[Si](C)(C)N[Si](C)(C)C, the outcome was “inactive”.
With CCCC(CC)c1ccccc1 (stereo not given) the outcome was “inactive”.
With CC(=O)OC1CCCCC1 the outcome was “inactive”.
In the case of CCCCCC(=O)OCC, the outcome is reported as “inactive”.
With CC1CC(=O)CC(C)(C)C1 (stereo not given) the outcome was “inactive”.
For CC(C)(C)NC(=O)[C@H]1CC[C@H]2[C@@H]3CC[C@H]4NC(=O)C=C[C@]4(C)[C@H]3CC[C@]12C, the outcome was “inactive”.
For CCC1(C)C(=O)N(Cl)C(=O)N1Cl (stereo not given), the outcome was “inactive”.
For CC/C=C\CCOC(=O)c1ccccc1O, the outcome was “inactive”.
For CN1CCN(C)CC1, the outcome was “inactive”.
With CC(C)OC(=O)c1ccccc1 the outcome was “inactive”.
In the case of COC(=O)[C@H](Cc1ccccc1)NC(=O)[C@@H](N)CC(=O)O (H-Asp-Phe-OMe), the outcome is reported as “inactive”.
In the case of C=CCCCCCCCCC=O, the outcome is reported as “inactive”.
With c1ccc(-c2nc3ccccc3[nH]2)cc1 the outcome was “inactive”.
For CC(=O)/C=C/C1C(C)=CCCC1(C)C (stereo not given), the outcome was “inactive”.
In the case of C=C(C)C1CC=C(C)CC1 (stereo not given), the outcome is reported as “inactive”.
With CCCCCCCCC(CO)CCCCCC (stereo not given) the outcome was “inactive”.
In the case of O=C(O)c1ccc2c(c1)C(=O)OC2=O, the outcome is reported as “inactive”.
In the case of CC(C)(c1ccccc1)c1ccc(Nc2ccc(C(C)(C)c3ccccc3)cc2)cc1, the outcome is reported as “inactive”.
In the case of CCCC(C)C(=O)OCC (stereo not given), the outcome is reported as “inactive”.
In the case of NC(=O)Nc1ccccc1, the outcome is reported as “inactive”.
For CC1=CCC(C(C)C)C=C1 (stereo not given), the outcome was “inactive”.
For CCN(CC)c1cccc(C)c1, the outcome was “inactive”.
With CC(=O)OC/C=C(/C)CCC=C(C)C the outcome was “inactive”.
For O=C(O)c1cc(O)c2ccccc2c1O, the outcome was “inactive”.
